Values joined by “and” are separate entries in the source; they are usually repeats but may differ in a detail not shown here. Identical values can stand only once. This is part of a sample that, as a whole, favours compounds with a hit. Of some 83,000 tested, about 20% had one in any assay.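 Growth was measured after 48 h exposure to one concentration of compound in 96-well plates. Values under 10 count as active.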 Active and inactive are the calls of the source.

Some test systems named below: SK-MEL-2 melanoma; EKVX NSCLC; SN12C renal; UO-31 renal; TK-10 renal; ACHN renal; CAKI-1 renal; A498 renal; CCRF-CEM leukemia; MOLT-4 leukemia.
Assay in all cases: NCI-60 one-dose screen, 48 h (100 = growth as untreated, 0 = no growth, -100 = all killed)
Conditions in all cases: 10 µM unless noted

With `N#Cc1c(-c2ccc(F)cc2)nc(SCc2ccc(F)cc2)nc1N1CCNCC1`, the growth in the assay with SK-MEL-2 melanoma was -73% (active); in the assay with EKVX NSCLC, 1.29% (active); in the assay on SN12C renal, -58.6% (active); in the assay with UO-31 renal it was 8.26% (active); in the assay on TK-10 renal, -25% (active); in the assay with ACHN renal, -79% (active). Besides, the growth was -80.1% (active) in the assay with CAKI-1 renal, 96.5% (inactive) in the assay on A498 renal, 4.49% (active) in the assay with CCRF-CEM leukemia and 7.79% (active) in the assay with MOLT-4 leukemia.
Turning to `CCCCCCCCCCCCCCCCCC(=O)Nc1ccc(OC)cc1`, the growth in the assay on SK-MEL-2 melanoma was 102% (inactive); in the assay on EKVX NSCLC it was 94.7% (inactive); with SN12C renal, 99.7% (inactive); in the assay on UO-31 renal, 88.8% (inactive); in the assay on TK-10 renal it was 99.8% (inactive); in the assay with ACHN renal it was 105% (inactive). Moreover, the growth with CAKI-1 renal is 98% (inactive); in the assay with A498 renal, 105% (inactive); in the assay on CCRF-CEM leukemia, 86.4% (inactive); with MOLT-4 leukemia, 102% (inactive).
On to `C[C@H](NC(=O)c1ccc2c(-c3ccc(C(F)(F)F)cc3)cccc2c1)c1ccccn1`, for which the growth in the assay with SK-MEL-2 melanoma is 67.2% (inactive); with EKVX NSCLC, 22.8% (inactive); in the assay with SN12C renal it was 42% (inactive); with UO-31 renal, 13.6% (inactive); with TK-10 renal, 42.6% (inactive); in the assay with ACHN renal, 41.1% (inactive). In addition, the growth in the assay with CAKI-1 renal was 38.8% (inactive); in the assay on A498 renal, 72.5% (inactive); with CCRF-CEM leukemia, 38.6% (inactive); in the assay on MOLT-4 leukemia, 19.4% (inactive).
For the compound `COc1ccc2[nH]cc(-c3cc4nc(-c5cn(C)c6ncccc56)cc(N)n4n3)c2c1`, the growth is 97.2% (inactive) in the assay on SK-MEL-2 melanoma; 55.1% (inactive) in the assay with EKVX NSCLC; 26.2% (inactive) in the assay with SN12C renal; 12.3% (inactive) in the assay with UO-31 renal; 78.1% (inactive) in the assay with TK-10 renal; 7.66% (active) in the assay on ACHN renal. Moreover, the growth in the assay on CAKI-1 renal was -65.2% (active); with A498 renal, 116% (inactive); in the assay on CCRF-CEM leukemia, -34.3% (active); in the assay on MOLT-4 leukemia, -9.04% (active).
Take `Cc1cccc(-c2ccccc2Oc2ccc3nnc(Cl)n3n2)c1`: the growth is 105% (inactive) in the assay on SK-MEL-2 melanoma; 98.2% (inactive) in the assay on EKVX NSCLC; 101% (inactive) in the assay on SN12C renal; 90.6% (inactive) with UO-31 renal; 103% (inactive) in the assay on TK-10 renal; 105% (inactive) in the assay on ACHN renal. The growth was 92.2% (inactive) in the assay on CAKI-1 renal, 117% (inactive) in the assay on A498 renal, 103% (inactive) with CCRF-CEM leukemia and 103% (inactive) in the assay on MOLT-4 leukemia.
On to `O=C(CCl)Nc1ccc(C(=O)/C=C/c2cc3ccccc3nc2Cl)cc1`, for which the growth was -3.09% (active) and 60% (inactive) in the assay with SK-MEL-2 melanoma; -5.66% (active) and 36.7% (inactive) in the assay with EKVX NSCLC; -74.1% (active) and 39.4% (inactive) in the assay with SN12C renal; -98.1% (active) and 1.88% (active) in the assay on UO-31 renal; 49.1% (inactive) and 74.8% (inactive) in the assay with TK-10 renal; -99.2% (active) and 9.77% (active) in the assay on ACHN renal. Moreover, the growth is -43.5% (active) and 11.1% (inactive) in the assay with CAKI-1 renal; 116% (inactive) and 193% (inactive) with A498 renal; -23.1% (active) and 5.66% (active) in the assay on CCRF-CEM leukemia; -46% (active) and 18.3% (inactive) in the assay with MOLT-4 leukemia.
For `Nc1nn2c(-c3cc4cc(Br)ccc4oc3=O)ccnc2c1N=Nc1ccccc1`, the growth in the assay on SK-MEL-2 melanoma was 16.1% (inactive); in the assay on EKVX NSCLC it was 36.4% (inactive); in the assay on SN12C renal, -24.4% (active); in the assay with UO-31 renal, 30.2% (inactive); with TK-10 renal it was 39.9% (inactive); in the assay on ACHN renal, 0.225% (active). Further, the growth was -17% (active) with A498 renal, 94.5% (inactive) in the assay on CCRF-CEM leukemia and 87.1% (inactive) in the assay on MOLT-4 leukemia.
Consider `Fc1ccccc1CNc1nc(SCCN2CCOCC2)nc2c1cnn2CC(Cl)c1ccc(Br)cc1` (configuration not stated), for which the growth is 31.1% (inactive) with SK-MEL-2 melanoma; 49% (inactive) in the assay with EKVX NSCLC; 53.2% (inactive) in the assay on SN12C renal; -6.44% (active) in the assay with UO-31 renal; 58.9% (inactive) with TK-10 renal; 25.1% (inactive) with ACHN renal. The growth in the assay on A498 renal is 53.8% (inactive); in the assay with CCRF-CEM leukemia, 22.4% (inactive); in the assay on MOLT-4 leukemia, -25.2% (active).
For `COc1cccc(C(N)=Nc2ccc(OCCCCCCCCn3cncn3)cc2)c1`, the growth is 14% (inactive) in the assay on SK-MEL-2 melanoma; 37.4% (inactive) in the assay with EKVX NSCLC; 20.6% (inactive) in the assay with SN12C renal; 39.5% (inactive) in the assay with UO-31 renal; 57% (inactive) in the assay on TK-10 renal; 28% (inactive) in the assay with ACHN renal. The growth is 94.3% (inactive) in the assay on A498 renal, 16.4% (inactive) in the assay on CCRF-CEM leukemia and 16.8% (inactive) in the assay on MOLT-4 leukemia.
Take `Cc1ccc(C(=O)Nc2cc(-n3ccnc3)cc(C(F)(F)F)c2)cc1-n1cc(-c2cnc3cccnn23)nn1`: the growth with SK-MEL-2 melanoma was 61.1% (inactive); in the assay with EKVX NSCLC, 117% (inactive); in the assay on SN12C renal, 105% (inactive); in the assay on UO-31 renal it was 61.4% (inactive); in the assay with TK-10 renal, 135% (inactive); in the assay on ACHN renal, 97.8% (inactive). For the same compound, the figures for the growth in the assay on A498 renal and with CCRF-CEM leukemia were 180% (inactive) and 96% (inactive), respectively.
As for `O=C(N=Nc1c(O)[nH]c2ccc(Br)cc12)c1ccc2nc(-c3ccc(Cl)cc3)[nH]c2c1`, the growth with SK-MEL-2 melanoma is 2.45% (active); in the assay with EKVX NSCLC, -14.1% (active); in the assay on SN12C renal, -50.8% (active); in the assay on UO-31 renal, 73.2% (inactive); in the assay with TK-10 renal, 54.3% (inactive); with ACHN renal it was 50.5% (inactive). In addition, the growth in the assay with A498 renal was 115% (inactive); in the assay on CCRF-CEM leukemia, 7.74% (active); in the assay on MOLT-4 leukemia, -0.379% (active).
`Clc1ccc2c(NCCNC34CC5CC(CC(C5)C3)C4)ccnc2c1`: the growth in the assay on SK-MEL-2 melanoma is -88% (active); in the assay on EKVX NSCLC it was -67.5% (active); in the assay with SN12C renal, -74.5% (active); in the assay with UO-31 renal it was -98.6% (active); in the assay on TK-10 renal, -94.7% (active); with ACHN renal it was -95.8% (active). Besides, the results for the growth in the assay with A498 renal, with CCRF-CEM leukemia and with MOLT-4 leukemia were -94.2% (active), 4.53% (active) and -23.1% (active), respectively.
`COc1cc(CNC(=O)C[C@H](C)CCC=C(C)C)ccc1OCc1cn(-c2ccc(Cl)cc2Cl)nn1`: the growth was 71.7% (inactive) in the assay with SK-MEL-2 melanoma; 81.1% (inactive) in the assay on EKVX NSCLC; 64.8% (inactive) in the assay on SN12C renal; 60.5% (inactive) in the assay with UO-31 renal; 68.7% (inactive) in the assay with TK-10 renal; 61.1% (inactive) in the assay on ACHN renal. Besides, the growth in the assay on A498 renal was 59% (inactive); with CCRF-CEM leukemia, 116% (inactive); in the assay with MOLT-4 leukemia it was 84% (inactive).

The values above are taken from PubChem BioAssay (NCI).
